Hits are enriched below; roughly 19% of the tested compounds scored in any of these assays.
KB-3-1 cytotox = KB-3-1 parental cell cytotoxicity | KB-3-1 viability, CellTiter-Glo ATP luminescence, 72 h | hit rate 1.4% among 400,000 | Potency, µM (highest dose often 46.1 µM), actives largely listed as cytotoxic | AID 1347075; also: nearly all actives have a fitted effect of over 60% in size
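Using CellTiter-Glo luminescence, growth of non-resistant KB-3-1 adenocarcinoma cells is assessed 72 h after pin-tool compound addition at 37 °C. Normalized responses across the concentration series yield fitted curves.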
TDP1 cell CPT = DT40-hTDP1 cell growth loss with CPT; chicken DT40 Tdp1-/-;hTDP1 cells + 20 nM CPT, ATP luminescence, 48 h; AID 686979; hit rate 12% among 420,000; Potency, µM (top dose mostly 46.2 µM), usual class: inhibitors; also: nearly all actives have a fitted effect of over 55% in size
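Chicken DT40 Tdp1-/- cells stably complemented with human TDP1 were seeded at 400 cells/well in medium containing 20 nM camptothecin, exposed to pin-transferred compounds, and grown at 37 °C for at least 48 hr. Viability was read as ATP luminescence.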
TDP1 cell noCPT = qHTS for Inhibitors of human tyrosyl-DNA phosphodiesterase 1 (TDP1): qHTS in cells in absence of CPT; DT40 Tdp1-/- hTDP1 cells, no CPT, ATP luminescence, 48 h; Potency, µM (series often up to 46.2 µM), hits mostly inhibitors; hit rate 15% among 420,000; AID 686978, 2013; also: nearly all actives have a fitted effect of over 55% in size
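Readout: luminescence from CellTiter-Glo after 30 min in the dark at RT. Cells: DT40 Tdp1-/- with stable hTDP1, 400/well. Exposure: compounds alone, ≥48 hr, 37 °C.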
HT1080-NT tox = kills 2HG-producing HT-1080-NT fibrosarcoma cells; HT-1080-NT fibrosarcoma viability, CellTiter-Glo ATP luminescence, 48 h; hit rate 1.6% among 360,000; Potency, µM (top dose mostly 46.1 µM), usual class: cytotoxic;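 also: NT is the 2HG producing partner of a matched IDH1 knockdown line; nearly all actives have a fitted effect of over 55% in size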
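HT-1080-NT; 750 cells/well; 5% FBS RPMI; 48 h compound, 37 degrees C; CellTiter-Glo luminescence; curve fitting and curve-class assignment.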
HT1080 IDH1KD tx = kills HT-1080 cells with IDH1 knockdown; HT-1080 IDH1 knockdown viability, ATP luminescence, 48 h; Potency, µM (titrated, usually from 46.1 µM), usual class: cytotoxic; hit rate 2% among 360,000
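HT-1080-IDH1KD cells (IDH1 knocked down), 750/well in RPMI with 5% FBS, treated with compound 48 h at 37 degrees C. Viability by CellTiter-Glo luminescence, normalised to DMSO and no-cell wells; concentration-response curves classed.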
KB-V1 MDR tox = KB-V1 MDR subline cytotoxicity; AID 1347076; Potency, µM (doses to about 46.1 µM), most hits filed as cytotoxic; KB-V1 MDR cells viability, CellTiter-Glo, 72 h; hit rate 3.4% among 400,000; also: nearly all actives have a fitted effect of over 60% in size
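Potencies derive from concentration-effect curves fitted to normalized luminescence (CellTiter-Glo) of KB-V1 cells treated for 72 h at 37 degrees C in phenol-red-free DMEM containing 10% FBS.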
Numbers stand for hits; 0 = inactive; ? = inconclusive; - = no result given; [ ] = dose if it differs, or a comment. Calls follow the shape of the dose curve; as a rule, active = well fitted curve in the direction sought with a large enough effect; inconclusive = small, poorly fitted or top-dose-only effect, or another doubt; inactive = no such curve, though single readings can be large; an effect the other way counts as inactive or inconclusive.

SMILES | KB-3-1 cytotox | TDP1 cell CPT | TDP1 cell noCPT | HT1080-NT tox | HT1080 IDH1KD tx | KB-V1 MDR tox
CC1CCN(S(=O)(=O)c2ccc3[nH]cc(C(=O)NCc4ccc(F)cc4)c(=O)c3c2)CC1 | 0 | 0 | 0 | - | - | 0
O=c1[nH]c(=S)c2ncn(-c3ccccc3)c2[nH]1 | 0 | 0 | 0 | ? | 0 | ?
Cc1c(C(=O)Nc2cccc(C#N)c2)sc2nc3n(c(=O)c12)CCCCC3 | 0 | 16.4µM | 13µM | - | - | 0
C[C@@H]1CN([C@@H](C)CO)C(=O)Cc2cc(NC(=O)Nc3cccc4ccccc34)ccc2O[C@@H]1CN(C)Cc1ccc(C(F)(F)F)cc1 | ? | ? | 16µM | 0 | ? | ?
COc1ccc(-c2cnc(C(O)c3ccccc3)[nH]2)cc1 (configuration not stated) | 0 | 0 | 0 | 0 | 0 | 0
Cc1ccccc1Nc1nc(N)nc(COC(=O)[C@@H](NC(=O)c2ccccc2Cl)C(C)C)n1 | ? | ? | ? | 0 | 0 | ?
COc1ccc(N(Cc2cccs2)C(=O)c2ccc(OCC(C)C)cc2)cc1 | - | ? | 20.6µM | - | - | -
COc1cc(/C=C/C(=O)OCC(=O)NCc2ccccc2OC)ccc1O | 0 | ? | 0 | 0 | 0 | 0
Cc1cc(C)cc(C(=O)NCC(=O)OCC(=O)NCC(F)(F)F)c1 | 0 | 0 | 0 | 0 | 0 | 0
CCCc1nc2ccc(Cl)cn2c1Cc1ccccc1OC | ? | 7.31µM | 11.6µM | ? | ? | 0
COc1ccc(N2CCN(C(=O)c3cccc(NC(=O)c4nsc5ccccc45)c3)CC2)cc1 | 0 | 14.6µM | 11.6µM | - | - | 0
CC1=C(C(=O)OC(C)C)C(c2cncc(-c3ccc(F)cc3)c2)C(C#N)=C(N)O1 (configuration not stated) | 0 | ? | ? | 0 | 0 | ?
CC1Cc2ccccc2N1C(=O)Cn1nnc(-c2ccccc2NC(=O)C2CCC2)n1 (configuration not stated) | 0 | ? | 15µM | 0 | ? | 0
c1cc(-c2cc3cc(N4CCOCC4)ccc3o2)cs1 | 0 | 0 | 0 | 0 | 0 | 0
O=C(NC(Cc1ccccc1)C(=O)N1CCN(c2ccccc2O)CC1)c1ccccc1 (configuration not stated) | 0 | ? | 16µM | 0 | 0 | 0
O=C(O)C1CC=CCC1C(=O)NCc1ccc(Cl)c(Cl)c1 (configuration not stated) | 0 | 0 | 0 | 0 | 0 | 0
CCc1ccc(CNc2ncc(-c3cccc(OC)c3)n2C)cc1 | - | 4.1µM | 4.1µM | - | - | -
Cc1ccc(S(=O)(=O)N2CCOCC2)cc1C(=O)Nc1ccc(S(=O)(=O)Nc2nccs2)cc1 | 0 | 0 | 0 | 0 | 0 | 0
CC(=O)N1CCN(C(C(=O)Nc2c(C)cccc2C)c2ccccc2OC(F)(F)F)CC1 (configuration not stated) | 0 | 0 | 0 | 0 | 0 | ?
O=C(CSc1nc(-c2ccccc2)ns1)NCC1CCCO1 (configuration not stated) | 0 | 0 | 0 | 0 | 0 | 0
CC1CN(C(=O)CCC(=O)NCc2ccccc2)c2cc(Cl)ccc2O1 (configuration not stated) | 0 | 0 | ? | 0 | 0 | ?
O=C(/C=C/c1cccnc1)c1ccc(F)c(F)c1 | ? | ? | 16µM | ? | ? | 0
CCN(CC)C(=O)c1cccc(-c2csc(C(NC(C)=O)c3ccc(F)c(F)c3)n2)c1 (configuration not stated) | 0 | ? | ? | 0 | 0 | 0
COc1ccc2sc(N(CCCN(C)C)C(=O)c3ccc(S(=O)(=O)N(C)Cc4ccccc4)cc3)nc2c1 | ? | ? | 15µM | 0 | 0 | ?
CCCn1c(N)c(N(CCOC)C(=O)c2cc3ccccc3cc2OC)c(=O)[nH]c1=O | 0 | 0 | 0 | 0 | 0 | 0
SMILES | KB-3-1 cytotox | TDP1 cell CPT | TDP1 cell noCPT | HT1080-NT tox | HT1080 IDH1KD tx | KB-V1 MDR tox
COc1cc2ccc(C(C)=O)cc2cc1OC | 0 | 0 | 0 | 0 | 0 | 0
CCOc1c(Br)cc(C(N)=O)cc1OC | 0 | 0 | 0 | 0 | 0 | 0
COc1ccc(C(=O)OC(C)C(=O)Nc2cc(C(F)(F)F)ccc2Cl)c(OC)c1OC (configuration not stated) | 0 | 5.8µM | 16µM | 0 | 0 | ?
Cc1cccc(-c2cnc(C(O)c3ccc(F)c(C)c3)[nH]2)c1 (configuration not stated) | 0 | 0 | ? | 0 | 0 | 0
CCN(Cc1ccccc1)S(=O)(=O)c1ccc2c(c1)CC(C)N2C(=O)C1CCC1 (configuration not stated) | ? | ? | 18µM | - | - | ?
Cc1ccc2nc(SCC(=O)Nc3cccc([N+](=O)[O-])c3)[nH]c2c1 | 0 | 0 | 0 | 0 | ? | 15µM
COc1ccc(C2=Nc3cccc4cccc(c34)N2)cc1 | 0 | ? | 16.4µM | 0 | 0 | 0
CCc1ccc(NC(=O)c2cccc(N3CCCS3(=O)=O)c2)cc1 | 0 | ? | ? | - | - | 0
Cc1cc(C)n(-c2nc(NCCN(C)C)c3c4c(sc3n2)COC(C)(C)C4)n1 | 0 | ? | 23.1µM | 18.4µM | ? | 0
COc1ccc(CNC(=O)Cc2ccc(NC(=O)N3CCCCc4ccccc43)cc2)cc1 | ? | ? | 23.1µM | - | - | ?
COc1ccc(NC(=O)c2ccc3c(c2)CCN3S(=O)(=O)c2ccccc2)cc1 | ? | ? | ? | 0 | 0 | 0
O=C1CCCN1CCCNc1nc(NCc2ccccc2)nc2ccsc12 | 0 | 18.4µM | 18.4µM | 0 | 0 | ?
COC(=O)c1cccnc1-n1c(=O)c2cccnc2n(Cc2cccc([N+](=O)[O-])c2)c1=O | 0 | ? | 12µM | 0 | 0 | 0
CCCCOc1ccc(CSCCNC(=S)Nc2ccccc2)cc1 | ? | 18µM | ? | 0 | ? | ?
COc1ccc(S(=O)(=O)N=C2C=C(C)C(=O)C(C)=C2)cc1 | 0 | 15µM | 21µM | 0 | 0 | 0
CCN1CCCC1CNCc1cccc(OC)c1OCc1ccc(F)cc1 (configuration not stated) | 0 | 0 | ? | 0 | 0 | 12µM
Cc1cc(C)cc(NC(=O)CCCSc2nc3ccccc3[nH]2)c1 | 0 | ? | ? | 0 | 0 | 0
COc1ccc(S(=O)(=O)N(CC(=O)NCc2ccccc2)c2ccc(C)cc2)cc1OC | 0 | ? | 6.5µM | - | - | 0
